Calls of active or inactive are those of the source.

Test [1] is described as follows: small molecules captured by biotinylated probe aFSTL3 – biochemical, small-molecule microarray, fluorescence 635/667, stem cell growth factor project, primary screen (AID 1064).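 Also: measures binding of the biotinylated anti-FSTL3 antibody to printed compounds.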 To be noted: higher = more signal.
The nature of test [2]: binders from COS7 lysate, DM2A8 probe, primary screen, torsin A project, cell lysate, small-molecule microarray, fluorescence 635/667 (AID 1065). The conditions noted are these: higher = more signal, COS7 lysate expressing mutant human TOR1A.
The nature of test [3]: small molecules captured by biotinylated probe aFGF2 – biochemical, small-molecule microarray, fluorescence 635/667, stem cell growth factor project, primary screen (AID 1067).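 Also: measures binding of biotinylated aFGF2 protein to printed compounds on slides; z-score merges feature fluorescence and signal-to-noise across triplicate slides.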 The conditions noted are these: higher = more signal.
Test [4] in a line: small molecules captured by biotinylated probe aFGF10 – biochemical, small-molecule microarray, fluorescence 635/667, stem cell growth factor project, primary screen (AID 1071).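 Also: score merges 667 nm spot intensity and signal to noise from triplicate slides.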 To be noted: higher = more signal.
Test [5] has as its target Neurogenic locus notch homolog protein 2 (Homo sapiens) (UniProt Q04721). The test is described as follows: small molecules binding Notch2 protein – biochemical, small-molecule microarray, 635 nm fluorescence, stem cell growth factors, primary screen (AID 1073). The conditions noted are these: higher = more signal.
In test [6] the target is Pro-neuregulin-1, membrane-bound isoform (Homo sapiens) (UniProt Q02297). The test is described as follows: small molecules binding neuregulin-1 protein – biochemical, small-molecule microarray, fluorescence 635/667, psychiatric disease protein project, primary screen (AID 1075).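 Also: score combines 667 nm spot fluorescence with signal to noise.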 The conditions noted are these: NRG1 binding, 635 nm fluorescence, higher = more signal.
The subject of test [7] is Neuregulin-1 EGF-like domain. Nature of the test: small molecules binding NRG1 EGF domain – biochemical, small-molecule microarray, 635 nm fluorescence, primary screen (AID 1081).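 Also: binding of the protein to compounds printed on small-molecule microarray slides.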 To be noted: higher = more signal.
A short description of test [8]: FRG1 expression reporter modulators in myotubes – cell-based, C2C12 myotubes, firefly/Renilla luciferase, luminescence, FRG1 inhibition for FSHD, primary screen (AID 1084). The conditions noted are these: FRG1 promoter luciferase, higher = more signal, called active from +8 up or from −8 down.
The nature of test [9]: small molecules captured by biotinylated probe aFST – biochemical, small-molecule microarray, fluorescence 635/667, stem cell growth factor project, primary screen (AID 1086).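 Also: score merges 667 nm fluorescence with signal-to-noise of each printed compound spot.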 To be noted: higher = more signal.
Test [10] is described as follows: binders of probe aHhip on microarray, primary screen, stem cell growth factor project, biochemical, small-molecule microarray, fluorescence 635/667 (AID 1087).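 Also: score merges spot fluorescence at 667nm with spot signal to noise ratio.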 The conditions noted are these: higher = more signal.

Chain of Neurogenic locus notch homolog protein 2 (Homo sapiens) (Q04721 whole entry, looked up, canonical isoform): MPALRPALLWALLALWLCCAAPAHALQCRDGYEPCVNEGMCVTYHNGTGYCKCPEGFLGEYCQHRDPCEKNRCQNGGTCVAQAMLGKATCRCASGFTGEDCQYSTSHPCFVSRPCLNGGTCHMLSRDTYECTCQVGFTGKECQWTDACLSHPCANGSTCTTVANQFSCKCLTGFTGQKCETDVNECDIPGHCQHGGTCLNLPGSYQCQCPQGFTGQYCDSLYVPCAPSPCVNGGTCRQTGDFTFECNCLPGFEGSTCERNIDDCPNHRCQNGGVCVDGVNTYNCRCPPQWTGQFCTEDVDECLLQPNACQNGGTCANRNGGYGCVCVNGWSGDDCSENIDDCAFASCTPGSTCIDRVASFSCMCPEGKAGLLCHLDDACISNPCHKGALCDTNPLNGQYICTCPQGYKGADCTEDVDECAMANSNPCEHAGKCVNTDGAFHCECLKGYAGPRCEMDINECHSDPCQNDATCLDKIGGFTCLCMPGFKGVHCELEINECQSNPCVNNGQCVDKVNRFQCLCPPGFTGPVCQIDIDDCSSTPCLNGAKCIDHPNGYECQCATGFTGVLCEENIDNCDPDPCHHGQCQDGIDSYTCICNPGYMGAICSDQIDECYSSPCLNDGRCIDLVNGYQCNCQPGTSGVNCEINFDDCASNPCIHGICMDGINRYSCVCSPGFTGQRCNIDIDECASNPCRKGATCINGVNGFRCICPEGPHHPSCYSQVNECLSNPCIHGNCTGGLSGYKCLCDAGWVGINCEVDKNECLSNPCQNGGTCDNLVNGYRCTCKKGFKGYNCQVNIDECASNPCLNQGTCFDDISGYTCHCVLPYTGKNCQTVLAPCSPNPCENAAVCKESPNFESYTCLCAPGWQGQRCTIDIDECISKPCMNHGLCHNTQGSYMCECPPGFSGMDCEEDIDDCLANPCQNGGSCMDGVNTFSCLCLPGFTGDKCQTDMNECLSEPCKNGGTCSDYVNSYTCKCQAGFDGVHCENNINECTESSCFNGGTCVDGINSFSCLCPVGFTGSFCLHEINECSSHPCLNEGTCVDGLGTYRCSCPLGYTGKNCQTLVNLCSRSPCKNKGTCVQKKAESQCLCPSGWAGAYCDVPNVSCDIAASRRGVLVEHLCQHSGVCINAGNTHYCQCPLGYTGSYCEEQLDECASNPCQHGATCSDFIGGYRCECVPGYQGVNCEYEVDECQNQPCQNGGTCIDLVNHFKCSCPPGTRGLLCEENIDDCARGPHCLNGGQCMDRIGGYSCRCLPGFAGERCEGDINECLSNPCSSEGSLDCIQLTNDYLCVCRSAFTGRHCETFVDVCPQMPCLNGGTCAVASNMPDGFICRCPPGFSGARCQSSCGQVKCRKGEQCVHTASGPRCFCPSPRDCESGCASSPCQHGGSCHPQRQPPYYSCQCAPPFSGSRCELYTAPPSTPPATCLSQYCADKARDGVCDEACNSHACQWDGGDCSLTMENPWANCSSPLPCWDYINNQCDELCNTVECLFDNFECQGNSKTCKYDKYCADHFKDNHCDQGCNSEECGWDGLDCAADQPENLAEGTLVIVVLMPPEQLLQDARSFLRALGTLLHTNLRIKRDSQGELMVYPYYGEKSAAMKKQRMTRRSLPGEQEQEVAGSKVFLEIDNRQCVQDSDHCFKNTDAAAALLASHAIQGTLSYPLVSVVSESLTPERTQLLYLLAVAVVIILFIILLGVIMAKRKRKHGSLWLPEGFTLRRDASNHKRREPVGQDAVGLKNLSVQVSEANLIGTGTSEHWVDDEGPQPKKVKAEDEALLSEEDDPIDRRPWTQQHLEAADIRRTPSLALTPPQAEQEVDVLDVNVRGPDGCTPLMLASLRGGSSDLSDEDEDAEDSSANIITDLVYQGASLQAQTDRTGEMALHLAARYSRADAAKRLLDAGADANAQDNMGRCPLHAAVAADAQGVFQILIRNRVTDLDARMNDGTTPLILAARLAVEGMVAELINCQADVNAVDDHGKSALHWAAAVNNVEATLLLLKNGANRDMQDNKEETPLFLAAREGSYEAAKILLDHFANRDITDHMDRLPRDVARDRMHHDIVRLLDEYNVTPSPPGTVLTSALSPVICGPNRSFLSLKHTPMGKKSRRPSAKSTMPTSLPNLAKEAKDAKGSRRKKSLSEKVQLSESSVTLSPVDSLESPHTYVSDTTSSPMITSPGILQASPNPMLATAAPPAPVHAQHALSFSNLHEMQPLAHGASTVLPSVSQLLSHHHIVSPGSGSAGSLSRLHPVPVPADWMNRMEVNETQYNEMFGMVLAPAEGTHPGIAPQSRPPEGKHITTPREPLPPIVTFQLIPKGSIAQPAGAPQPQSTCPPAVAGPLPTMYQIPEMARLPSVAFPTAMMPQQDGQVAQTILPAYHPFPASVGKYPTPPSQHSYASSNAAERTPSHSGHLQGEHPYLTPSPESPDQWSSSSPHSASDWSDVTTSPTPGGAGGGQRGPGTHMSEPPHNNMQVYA
Chain of Pro-neuregulin-1, membrane-bound isoform (Homo sapiens) (Q02297 whole entry, looked up, the tested form may be a part, canonical isoform): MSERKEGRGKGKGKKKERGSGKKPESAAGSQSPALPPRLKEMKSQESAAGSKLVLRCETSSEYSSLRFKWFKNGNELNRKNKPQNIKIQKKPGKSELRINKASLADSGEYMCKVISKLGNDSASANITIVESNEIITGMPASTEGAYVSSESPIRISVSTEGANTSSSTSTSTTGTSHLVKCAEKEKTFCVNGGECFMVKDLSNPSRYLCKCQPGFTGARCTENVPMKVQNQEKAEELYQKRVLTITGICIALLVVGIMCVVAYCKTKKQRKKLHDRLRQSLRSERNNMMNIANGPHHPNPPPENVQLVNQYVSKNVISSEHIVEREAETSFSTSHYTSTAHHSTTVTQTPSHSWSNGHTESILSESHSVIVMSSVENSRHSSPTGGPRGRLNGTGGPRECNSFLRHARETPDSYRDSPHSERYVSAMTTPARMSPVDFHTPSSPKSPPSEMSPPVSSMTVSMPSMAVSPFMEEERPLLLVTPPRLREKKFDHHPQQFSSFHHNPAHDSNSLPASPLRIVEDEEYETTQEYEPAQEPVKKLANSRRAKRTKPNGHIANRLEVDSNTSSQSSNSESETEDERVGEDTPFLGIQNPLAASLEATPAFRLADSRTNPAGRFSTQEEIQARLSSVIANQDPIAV

Regarding `O=C1[C@H]2[C@H]3[C@H](O)[C@H](O)CC(=NO[C@@H]4O[C@H](CO)[C@@H](O)[C@H](O)[C@H]4O)[C@H]3CC[C@H]2C(=O)N1Cc1ccccc1`, the composite z-score in [1] was -0.658; in test [2] it was 0.0571; in test [3] it was -0.116; in test [4], 0.602; in test [5], 1.4; in test [6], -0.328. Also, the figures for the composite z-score in test [7], in test [9] and in test [10] were 0.0944, 0.564 and 0.199, respectively. The z-score in [8] is 0.632 (inactive).
With `O=C1C2=CC[C@H]3C(=O)N(Cc4ccc5c(c4)OCO5)C(=O)[C@H]3[C@H]2[C@H](O)[C@@H]2O[C@H]12`, the composite z-score is -0.319 in test [1]; 0.295 in [2]; -0.141 in test [3]; 0.375 in [4]; 0.617 in test [5]; -0.149 in test [6]. Further, the composite z-score in [7] is -0.0029; in [9], 0.407; in [10] it was -0.308. For the same molecule, the z-score in [8] was 0.593 (inactive).
As to `COCCOC(=O)N1C(=O)[C@@]2(c3cc(C#Cc4ccc(OC)cc4)ccc31)[C@H](c1ccc(O)cc1)N1[C@H](c3ccccc3)[C@H](c3ccccc3)OC(=O)[C@H]1[C@@H]2C(N)=O`, the composite z-score in [1] is -0.513; in test [2], 0.258; in [3], -0.031; in test [4], 0.602; in test [5], 1.35; in test [6], 1.17. Moreover, the composite z-score in test [7] came to 1.26; in test [9], 0.674; in test [10], 0.291. Moreover, the z-score in test [8] is 0.497 (inactive).
In the case of `CC(=O)OC[C@H]1O[C@@H](ON=C(C)CCN2CCc3nc(-c4ccccc4)c(-c4ccccc4)cc3C2)[C@H](OC(C)=O)[C@@H](OC(C)=O)[C@@H]1OC(C)=O`, the composite z-score is -0.209 in [1]; 0.217 in test [2]; -0.213 in [3]; 0.958 in test [4]; 1.11 in [5]; 0.817 in test [6]. Besides, the composite z-score is 0.992 in test [7], 0.473 in [9] and 0.21 in test [10]. Besides, the z-score in test [8] is 0.66 (inactive).
`O[C@@H](Cc1ccccc1)[C@H]1C2C=CCCC(c3ccccc3)=C2CN1Cc1cccc(Cl)c1` (stereo not given in full): the composite z-score is -0.39 in test [1]; 0.507 in test [2]; -0.015 in test [3]; 0.271 in [4]; 0.799 in [5]; 1.08 in test [6]. Besides, the figures for the composite z-score in [7], in test [9] and in [10] were 1.07, 0.26 and -0.0047, respectively. Besides, in test [8], the z-score is -2.31 (inactive).
As for `COC(=O)CC=C[C@@H](C)[C@@H](C=NO[C@H](C)c1cn([C@@H]2COC[C@H]2O)nn1)OC`, the composite z-score is -0.276 in [1]; 0.563 in [2]; -0.0914 in test [3]; 0.37 in test [4]; 0.268 in test [5]; -0.482 in test [6]. In addition, the composite z-score in [7] stood at 0.951; in test [9], 0.0889; in test [10] it was 0.0024. Further, in test [8], the z-score was -0.954 (inactive).
Turning to `CCOC(=O)NN=C1C[C@@H](O)[C@@H](O)[C@@H]2[C@@H]3C(=O)N(C4CCCCC4)C(=O)[C@@H]3CC[C@@H]12`, the composite z-score in [1] was -0.236; in test [2] it was 0.584; in [3], -0.194; in [4], 0.469; in test [5], 0.489; in test [6], -0.123. The composite z-score is -0.424 in [7], 0.554 in test [9] and -0.132 in test [10]. Besides, the z-score in test [8] was -0.371 (inactive).
For `NCCCCCNC(=O)[C@@H]1C[C@@H]2C(=O)N3CCC[C@H]3C(=O)N2[C@@H]1c1cccc(OCCO)c1`, the composite z-score in test [1] was 2.37; in test [2], 2.1; in test [3], 0.103; in [4], 0.349; in test [5], 0.185; in test [6], 1.86. Also, the composite z-score worked out at 1.26 in test [7], 1.68 in [9] and 0.309 in test [10]. Besides, the z-score in test [8] is 0.76 (inactive).
Turning to `C=CC[C@@H]1C=C[C@H](ON=C2c3cc(OC)ccc3O[C@H](c3cccc(OC)c3)[C@H]2O)[C@@H](CO)O1`, the composite z-score was -0.342 in test [1]; 0.0359 in test [2]; -0.1 in [3]; 0.415 in [4]; 0.144 in test [5]; 0.0499 in test [6]. Moreover, the figures for the composite z-score in test [7], in [9] and in test [10] were -0.199, 0.127 and -0.0994, respectively. In addition, the z-score in test [8] was -0.577 (inactive).
With `Cc1ccc(S[C@]2(C(=O)O)CC(=O)N(Cc3ccccc3)[C@@H]2c2ccc(CO)cc2I)cc1`, the composite z-score in [1] was 0.481; in test [2], -0.421; in [3], -0.0494; in [4], -0.333; in test [5] it was -0.143; in test [6], 1.8. For the same molecule, the results for the composite z-score in [7], in test [9] and in test [10] were 1.03, -0.255 and -0.0994, respectively. Also, the z-score in test [8] was -0.406 (inactive).
For `CCCC[C@@H]1C[C@H]1[C@@H](NS(=O)(=O)c1cccc2cccnc12)c1ccc(-c2ccccc2)cc1`, the composite z-score was 0.682 in test [1]; -0.165 in test [2]; 0.0011 in [3]; 0.0132 in test [4]; 0.523 in [5]; 0.071 in [6]. The values for the composite z-score in [7], in [9] and in test [10] were 0.918, 0.436 and -0.0123, respectively. Also, in test [8], the z-score is 0.448 (inactive).
Turning to `CCN(CC)c1ccc(N2CC=CC34O[C@@H]5/C=C\CCC(C)OC(=O)C5[C@H]3C(=O)N(CCCO)[C@@H]4C2=O)cc1` (stereo not given in full), the composite z-score in test [1] is 0.678; in test [2] it was 0.215; in [3] it was -0.0766; in test [4], 0.408; in test [5] it was -0.659; in [6], 0.63. Also, the composite z-score in test [7] is 1.58; in test [9], -0.444; in test [10] it was -0.0237. Moreover, the z-score in test [8] is 0.957 (inactive).
For `COc1cccc([C@@H]2Oc3ccc(Br)cc3C(=O)[C@H]2O)c1`, the composite z-score in [1] was -0.614; in test [2], 0.291; in [3] it was -0.0291; in test [4] it was 0.783; in [5], 0.458; in test [6], 0.297. Further, the composite z-score came out at 0.972 in test [7], 0.0846 in [9] and 0.235 in test [10]. Further, the z-score in [8] was 3.62 (inactive).

Source of the values: PubChem BioAssay.
